Source: ChEMBL document CHEMBL3433997, “St. Jude Leishmania screening dataset” (2016)

Target: Solute carrier family 2, facilitated glucose transporter member 1 (Homo sapiens) (UniProt P11166)
Test: ST_JUDE_LEISH: Cytotoxicity at 2uM final concentration against transgenic Leishmania Mexicana promastigotes LmGLUT1 that are glucose transport deficient and complemented with the human glucose transporter GLUT1. Activity is measured by DNA content using SYBR green in vitro
Format: functional

Chain of Solute carrier family 2, facilitated glucose transporter member 1 (Homo sapiens) (P11166 whole entry): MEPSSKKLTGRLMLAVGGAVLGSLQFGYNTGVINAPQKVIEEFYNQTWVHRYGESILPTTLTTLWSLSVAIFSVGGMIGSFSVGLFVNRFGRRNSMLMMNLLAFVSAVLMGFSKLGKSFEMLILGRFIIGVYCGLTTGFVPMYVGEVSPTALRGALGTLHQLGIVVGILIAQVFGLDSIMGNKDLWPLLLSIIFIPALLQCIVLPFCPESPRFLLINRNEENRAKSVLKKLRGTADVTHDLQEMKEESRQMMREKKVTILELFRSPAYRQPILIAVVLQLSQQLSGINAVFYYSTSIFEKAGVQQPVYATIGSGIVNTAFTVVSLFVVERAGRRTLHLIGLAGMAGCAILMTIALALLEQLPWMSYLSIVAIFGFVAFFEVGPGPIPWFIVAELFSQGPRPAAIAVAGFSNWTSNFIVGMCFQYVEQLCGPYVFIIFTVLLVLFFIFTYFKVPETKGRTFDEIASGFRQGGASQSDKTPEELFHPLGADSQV

In order of rising inhibition:
1. Cc1cccc2nc(-c3cccc(-c4cccc(NC(=O)Nc5ccc(Cl)cc5)c4)c3)[nH]c12  -3.06%
2. CN1CCN(c2cc(NC(=O)Nc3cccc(Cl)c3Cl)ccc2Cl)CC1  -2.56%
3. COc1ccc(C2CC(c3cccs3)=NN2C(=O)COc2cccc3c2CCCC3O)cc1OC (stereo not drawn)  -1.84%
4. O=C(NCc1ccccc1)Nc1ccc(-c2cccc(-c3nc4cc(C(F)(F)F)ccc4[nH]3)c2)cc1  -0.99%
5. COc1ccccc1N1CCN(CCCCNC(=O)c2ccc(NC(=O)c3ccc(C(F)(F)F)cc3)cc2)CC1  -0.92%
6. O=C(NC1CCCC1)c1ccc(N2CCC(NCc3cccc(C(F)(F)F)c3)CC2)cc1  -0.33%
7. O=C(/C=C/c1ccc(Cl)c(Cl)c1)NCCCCCN1CCCC(C(=O)Nc2ccc(Cl)c(Cl)c2)C1 (stereo not drawn)  -0.31%
8. COc1ccc(NC(=O)N2CCCN(CCCCCNC(=O)/C=C/c3ccc(C(F)(F)F)cc3)CC2)cc1Cl  -0.26%
9. Cc1cc(=NN=Cc2cccc(Cl)c2)c2ccc(F)cc2[nH]1  0.61%
10. N#Cc1cccc(C(O)CN(Cc2ccccc2)Cc2ccccc2)c1 (stereo not drawn)  1.37%
11. CN1CCCC1CNS(=O)(=O)c1ccc(C(=O)NCC2CC2)cc1 (stereo not drawn)  1.51%
12. O=C(Nc1cccc(-c2csc(NC(=O)c3ccc4ccccc4c3)n2)c1)c1ccc2ccccc2c1  1.53%
13. O=C(Nc1ccc2c(c1)CCN(C1CCC1)CC2)c1ccc(-n2ccnc2)cn1  1.81%
14. COc1ccc(CC(Cc2ccc(OC)cc2)NCC(O)c2cccc(Cl)c2)cc1 (stereo not drawn)  2.03%
15. Cc1ccc(OCCCON2C(=N)N=C(N)NC2(C)C)cc1C  2.79%
16. COc1ccc(CNCc2ccc(-c3cccc(-c4nc5cccc(C)c5[nH]4)c3)cc2)cc1  2.87%
17. COc1ccc(C(=O)CCC(=O)N(Cc2ccc(-c3ccc(CNCc4cccnc4)cn3)cc2)C2CCN(Cc3ccccc3)CC2)cc1F  3.47%
18. CCN1C(=O)N(CCC(C)C)C2(CCN(Cc3ccc(OC)cc3O)CC2)C1=O  5.4%
19. COc1ccc(CCCc2nc(N)nc(N)c2-c2ccc(Cl)cc2)cc1  6.21%
20. N#Cc1ccc2c(c1)CCN(CCC1CCC(NC(=O)c3cc4ccccc4[nH]3)CC1)CC2 (stereo not drawn)  8.94%
21. CC(=O)Nc1cc(C(=O)Nc2cccc(-c3csc(-c4nc5ccccc5[nH]4)c3)c2)ccc1C  10.5%
22. Cc1cccc2nc(-c3cccc(-c4cccc(NC(=O)Nc5cccc(C#N)c5)c4)c3)[nH]c12  11.2%
23. Cc1c(CNCCCNc2cc(=O)c3ccccc3[nH]2)sc(-c2ccco2)c1Br  14.4%
24. CN1CCN(CCNc2c3ccccc3nc3c2ccc2ccccc23)CC1  84.6%

Target: Hexose transporter 1 (Plasmodium falciparum) (UniProt O97467)
Test: ST_JUDE_LEISH: Cytotoxicity at 2uM final concentration against transgenic Leishmania Mexicana promastigotes LmPfHT that are glucose transport deficient and complemented with the Plasmodium falciparum hexose transporter. Activity is measured by DNA content using SYBR green in vitro
Format: functional

In order of rising inhibition:
1. CN1CCN(c2cc(NC(=O)Nc3cccc(Cl)c3Cl)ccc2Cl)CC1  -2.86%
2. CCN(CC)CCN(Cc1ccc(-c2ccc(Cl)cc2)cc1)C(=O)Cn1c(CCc2cccc(F)c2F)nc(=O)c2ccccc21  -2.71%
3. CCN1CCN(c2cc(C)c3cc(NC(=O)c4cncc(Br)c4)ccc3n2)CC1  -1.3%
4. O=C(/C=C/c1ccc(Cl)c(Cl)c1)NCCCCCN1CCCC(C(=O)Nc2ccc(Cl)c(Cl)c2)C1 (stereo not drawn)  -1.19%
5. COc1ccc(NC(=O)N2CCCN(CCCCCNC(=O)/C=C/c3ccc(C(F)(F)F)cc3)CC2)cc1Cl  -1.14%
6. O=C(NC1CCCC1)c1ccc(N2CCC(NCc3cccc(C(F)(F)F)c3)CC2)cc1  -0.97%
7. Cc1cccc2nc(-c3cccc(-c4cccc(NC(=O)Nc5ccc(Cl)cc5)c4)c3)[nH]c12  -0.68%
8. COc1ccccc1N1CCN(CCCCNC(=O)c2ccc(NC(=O)c3ccc(C(F)(F)F)cc3)cc2)CC1  -0.29%
9. O=C(NCc1ccccc1)Nc1ccc(-c2cccc(-c3nc4cc(C(F)(F)F)ccc4[nH]3)c2)cc1  -0.18%
10. CC(C)(C(=O)Nc1ccc(N2CCC3(CCCN(CC4CC4)C3)CC2)c(Cl)c1)c1cccc(C(F)(F)F)c1  -0.12%
11. COc1ccc(C2CC(c3cccs3)=NN2C(=O)COc2cccc3c2CCCC3O)cc1OC (stereo not drawn)  -0.04%
12. CC1CCc2c(C(=O)Nc3c(F)cc(F)cc3Br)csc2C1 (stereo not drawn)  0.02%
13. COc1ccc(CC(Cc2ccc(OC)cc2)NCC(O)c2cccc(Cl)c2)cc1 (stereo not drawn)  0.72%
14. Cc1cc(=NN=Cc2cccc(Cl)c2)c2ccc(F)cc2[nH]1  1.03%
15. CC(C)CNCc1cccc(-c2ccc(CNc3ccc4ncccc4c3)cc2)c1  1.19%
16. O=C(Nc1cccc(-c2csc(NC(=O)c3ccc4ccccc4c3)n2)c1)c1ccc2ccccc2c1  1.22%
17. COc1ccc(C(=O)CCC(=O)N(Cc2ccc(-c3ccc(CNCc4cccnc4)cn3)cc2)C2CCN(Cc3ccccc3)CC2)cc1F  1.26%
18. COc1ccc(CNCc2ccc(-c3cccc(-c4nc5cccc(C)c5[nH]4)c3)cc2)cc1  1.37%
19. N#Cc1cccc(C(O)CN(Cc2ccccc2)Cc2ccccc2)c1 (stereo not drawn)  1.53%
20. CN1CCN(CC(=O)Nc2ccc(-c3cccc(-c4nc5cc(C(F)(F)F)ccc5[nH]4)c3)cc2)CC1  1.68%
21. CCNc1cc(C(=O)N[C@@H](Cc2ccccc2)[C@H](O)CNC2CC3CCC2C3)cc(N2CCCCS2(=O)=O)c1 (stereo partly drawn)  1.76%
22. COCCNC(=O)c1ccc(OC2CCN(Cc3ccc(F)c(F)c3)CC2)c(Cl)c1  1.83%
23. CN1CCCC1CNS(=O)(=O)c1ccc(C(=O)NCC2CC2)cc1 (stereo not drawn)  2.45%
24. Cc1ccc(OCCCON2C(=N)N=C(N)NC2(C)C)cc1C  2.67%
25. O=C(Nc1ccc2c(c1)CCN(C1CCC1)CC2)c1ccc(-n2ccnc2)cn1  2.97%
26. CCN1C(=O)N(CCC(C)C)C2(CCN(Cc3ccc(OC)cc3O)CC2)C1=O  3.01%
27. O=C(NC1CC1)c1ccc(N2CCC(COc3cccc(F)c3)CC2)nc1  4.16%
28. CN(C)CCc1coc2ccc(C(=O)Nc3ccc(-c4ccc(O)cc4)cc3)cc12  4.41%
29. Cc1cc(Br)c(OCCCON2C(=N)N=C(N)NC2(C)C)c(Br)c1  4.88%
30. N#Cc1ccc2c(c1)CCN(CCC1CCC(NC(=O)c3cc4ccccc4[nH]3)CC1)CC2 (stereo not drawn)  5.71%
31. CCCCSc1c(CNCCCCCCNCc2ccc3ccccc3c2SCCCC)ccc2ccccc12  5.83%
32. N=C(N)NC(=O)Nc1cc(Cl)c(Br)c(Cl)c1  6.09%
33. COc1ccc(CCCc2nc(N)nc(N)c2-c2ccc(Cl)cc2)cc1  6.84%
34. Cc1nnnn1-c1ccc(C(=O)N2CCC3(CC2)CN(Cc2ccc(Cl)c(Cl)c2)C(=O)O3)cc1  8.51%
35. CC(=O)Nc1cc(C(=O)Nc2cccc(-c3csc(-c4nc5ccccc5[nH]4)c3)c2)ccc1C  9.84%
36. CCNc1cc(C)nc(Nc2ccc(NC(=O)Cc3ccc(OC)cc3)cc2)n1  10.1%
37. Cc1cccc2nc(-c3cccc(-c4cccc(NC(=O)Nc5cccc(C#N)c5)c4)c3)[nH]c12  10.1%
38. Cc1c(CNCCCNc2cc(=O)c3ccccc3[nH]2)sc(-c2ccco2)c1Br  13.6%
39. CN1CCN(CCNc2c3ccccc3nc3c2ccc2ccccc23)CC1  88%
